Assay results: PubChem BioAssay AID488835 (Broad Institute, 2010)
Among all 1,400 compounds or so, about 140 (10%) were called active.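 The calls were made as follows: active = Half-maximal inhibitory dose from the fit at or below ten times the top valid tested dose; inconclusive = Invalid fit, or flat curve showing 30 to 70% inhibition; inactive = the rest.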 Only a sample is shown. Results with a measured potency or affinity are listed apart.

These molecules were tested against Lysine-specific demethylase 4C (Homo sapiens) (UniProt Q9H3R0) (assay: GASC-1 (JMJD2C) histone demethylase inhibitors, dose response, biochemical, DELFIA europium, cherry-picked samples (AID 488835;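 also: signal is the H3K9me2 demethylation product detected by a dimethyl-specific antibody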)). Details: GST-JMJD2C(1-420), H3K9me3 demethylation; series mostly up to 6 µM.
Lysine-specific demethylase 4C (Homo sapiens), sequence (Q9H3R0 1-420 limits assumed): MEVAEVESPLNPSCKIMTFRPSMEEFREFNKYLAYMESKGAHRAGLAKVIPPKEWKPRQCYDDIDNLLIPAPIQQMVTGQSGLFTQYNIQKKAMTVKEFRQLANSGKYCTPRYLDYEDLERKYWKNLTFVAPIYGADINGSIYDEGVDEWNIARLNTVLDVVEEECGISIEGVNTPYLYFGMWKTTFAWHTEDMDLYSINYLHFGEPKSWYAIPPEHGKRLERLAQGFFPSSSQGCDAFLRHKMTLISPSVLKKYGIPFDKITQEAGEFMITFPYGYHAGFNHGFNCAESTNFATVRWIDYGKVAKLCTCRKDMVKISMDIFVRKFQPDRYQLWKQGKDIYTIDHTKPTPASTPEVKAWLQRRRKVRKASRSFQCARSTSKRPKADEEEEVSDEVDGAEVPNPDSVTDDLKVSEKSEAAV

outcome, inactive:
COc1ccc2[nH]c(=O)c(CN(CCCN(C)C)C(=O)Nc3ccc(F)cc3)cc2c1, N#Cc1ccc(OCC(=O)Nc2ccccc2NS(=O)(=O)c2cccs2)cc1, CC(=O)C[C@@H](O)CC(=O)[C@H]1OC(=O)[C@H](C)C/C=C\Cc2ccccc21, Cc1cccc(C)c1NC1=NC(=S)N(c2ccc(C(=O)O)cc2)C12CCCCC2, O=C(COc1ccc(Cl)cc1)NCCCn1ccnc1, O=C(OCCCOC(=O)c1ccc(Br)o1)c1ccc(Br)o1, CN(C)S(=O)(=O)c1ccc(N2CCCC2)c(C(=O)Nc2nc3ccc(F)cc3s2)c1, COc1ccc2cc(Br)ccc2c1CC(=O)NCCCN1CCOCC1, CSCCC(NS(=O)(=O)c1ccc2ccccc2c1)C(=O)O (stereo not drawn), Cn1c(=O)[nH]c(=O)c2[nH]c(NCCCN3CCOCC3)nc21, CCOC(=O)N1CCN(c2ccc(F)cc2[N+](=O)[O-])CC1, NC(=O)CC(NC(=S)NCc1ccccc1)C(=O)O (stereo not drawn), O=C(c1ccc2c(c1)OCO2)N1CCCN(C(=O)c2ccc3c(c2)OCO3)CC1, COc1ccc(CC(=O)Nc2ccc(/C(C)=N/NC(=O)c3cccc([N+](=O)[O-])c3)cc2)cc1, O=C(NCC(=O)N1CCCCC1)c1sc2ccccc2c1Cl, c1cc2c(cc1C1CCCCC1)c1c3n2CCCNC3CCC1 (stereo not drawn), COC(=O)c1cc(S(=O)(=O)NCCCN2CCCC2=O)cn1C, O=[N+]([O-])c1ccc(N2CCN(S(=O)(=O)c3ccc(Cl)cc3)CC2)cc1NCc1cccnc1, C=CCNC(=O)c1ccc(S(=O)(=O)CC)c(Cl)c1Cl, COC(=O)C1CCN(C(=O)COC(=O)COc2ccc(C#N)cc2)CC1, COc1cccc(NC(=S)/C(=C(\[O-])c2ccc(C)c([N+](=O)[O-])c2)[n+]2ccccc2)c1, O=C(CSc1nnc(CNC(=O)c2cccs2)o1)c1ccccc1, Cn1nnnc1SCC(=O)NCC(=O)c1ccccc1, NCc1nc(-c2ccc(Cl)cc2)no1, CCS(=O)(=O)Nc1ccc(C2=NN(C(=O)c3ccco3)C(c3ccc(C)cc3)C2)cc1 (stereo not drawn), CC(CN1CCCC1)OC(=O)COc1ccccc1 (stereo not drawn), COc1ccc(C(=O)NC2CC3CCCC(C2)N3Cc2ccccc2)cc1 (stereo not drawn), CCN(CC)S(=O)(=O)c1ccc(N2CCOCC2)c(NC(=O)c2ccc3c(c2)OCCO3)c1, O=C(NC1CCN(S(=O)(=O)c2ccc(F)cc2)CC1)c1ccc(F)cc1, Oc1ccccc1N1CCN(C(=S)NCc2ccccc2)CC1, O=C(O)CCNc1ccc2c(c1)OCCO2, COc1ccc(S(=O)(=O)Nc2cccc3c2O[C@H](CN(C)Cc2ccc(C(=O)O)cc2)[C@@H](C)CN([C@H](C)CO)C3=O)cc1, CC(C)(C)C1CCc2[nH]c3ccccc3c(=O)c2C1 (stereo not drawn), Cc1cc(=O)[nH]c(SCC(=O)Nc2ncc(S(=O)(=O)c3ccc([N+](=O)[O-])cc3)s2)n1, CCn1c(=O)c(C(=O)NCCc2ccc(Cl)cc2)c(O)c2ccccc21, CC1CCCCC12NC(=O)N(CC(=O)NCCc1ccccn1)C2=O (stereo not drawn), COc1ccc(NC(=O)Nc2c[nH]c(=O)[nH]c2=O)cc1OC, COc1ccc(C(=O)OCCc2sc[n+](CC(=O)c3ccccc3)c2C)cc1, CCOC(=O)N1CCC(c2nc3ccccc3[nH]2)CC1, O=C(c1cccc(C(F)(F)F)c1)N1CCCC1, O=C(O)c1ccc(/C=N/Nc2cccc(C(F)(F)F)c2)cc1, Cn1c2ccccc2c(=O)c2ccc(NCCc3cccs3)cc21, COc1cccc(C(C[N+](=O)[O-])c2c(C)[nH]n(-c3ccccc3)c2=O)c1 (stereo not drawn), CCCc1nn(C)c(C(=O)Nc2ccc(C)c(C)c2)c1Cl, O=C(Nc1nc2ccccc2n1CCN1CCCC1)C1CCCCC1, O=C(N/N=C/c1cc([N+](=O)[O-])cc([N+](=O)[O-])c1O)/C(=C\c1cccs1)NC(=O)c1ccccc1, Cc1ccc(/C=N\NC(=O)c2cc([N+](=O)[O-])cc([N+](=O)[O-])c2)o1, CC(C)c1ccc(NC2CCCN(C(=O)CCN3CCCCC3=O)C2)cc1 (stereo not drawn), c1ccc(-c2csc(-n3cccn3)n2)cc1, CCOC(=O)c1sc(=S)n(-c2ccc(Cl)cc2)c1SC, O=C(Oc1ccc(N2C(=O)CCC2=O)cc1)c1ccccc1, O=C(Nc1nnc(-c2cc(Cl)ccc2Cl)o1)c1ccco1, COc1ccc(OC)c(C2=NOC(C(=O)NCCN3CCOCC3)C2)c1 (stereo not drawn), CCOC(=O)[C@H]1[C@H]2COc3ccc(OC)cc3[C@@H]2N2C(=O)c3cc(C)ccc3NC(=O)[C@@]12C, Cc1cc2ccccn2c1C(=O)c1ccncc1, O=C1CC(CSc2ccc(Cl)cc2)=NN1, CCN(Cc1cc2cc(OC)ccc2[nH]c1=O)C(=O)c1ccncc1, Cc1ccccc1NC(=S)c1nc2ccccc2[nH]1, Cc1cccc(C2=N/C(=C\c3cccnc3)C(=O)O2)c1, O=[N+]([O-])c1ccc(/C=[N+](\[O-])[C@@H]2CCCC[C@@H]2/[N+]([O-])=C/c2ccc([N+](=O)[O-])o2)o1, Cc1cccc(NC(=O)/C(=C\c2ccc([N+](=O)[O-])o2)NC(=O)c2ccc(Cl)cc2)c1, Cc1cccc(N2C(=O)C3C4C=CC(C4)C3C2=O)c1 (stereo not drawn), COc1cccc(C2c3[nH]c4ccccc4c3CCN2CCCn2cccn2)c1 (stereo not drawn), N#CCCCCN1c2cccc3cccc(c23)S1(=O)=O, O=C(Cn1cnc2c(OCc3ccccc3)ncnc21)NCCN1CCOCC1, CN1CCN(c2ccc([N+](=O)[O-])cc2C(=O)N2CCOCC2)CC1, Cc1c(C(=O)N2CCC3(CC2)CC(=O)c2ccccc2O3)cccc1[N+](=O)[O-], COc1ccc(OC)c(N(CC(=O)NCc2ccncc2)S(C)(=O)=O)c1, COc1ccc(-c2cc(C(F)(F)F)n3nc(C(=O)NCCCN4CCOCC4)cc3n2)cc1, Cc1[nH]c2ccccc2c1-c1ccc(Cl)nn1, COC(=O)c1ccc(CSc2nnc(N)s2)o1, COC(=O)c1sc(S(=O)(=O)NCc2ccccc2)c(C(=O)OC)c1C, COc1ccc(NC(=O)N(C)C[C@H]2Oc3c(NC(=O)Nc4ccccc4)cccc3C(=O)N([C@H](C)CO)C[C@@H]2C)cc1, COC(=O)C(Cc1ccccc1)NC(=O)COc1ccc(C(C)(C)C)cc1 (stereo not drawn), COc1cc2cnncc2cc1OC, C/C(CC(=O)Nc1cccc(Cl)c1Cl)=N\NC(=O)c1ccccc1N, CC(C)(O)[C@H](O)Cc1cc2ccc(=O)oc2cc1O[C@@H]1O[C@H](CO)[C@@H](O)[C@H](O)[C@H]1O, CC1(C)CC[C@]2(CO)CC[C@]3(C)C(=CCC4[C@@]5(C)CC[C@H](O)[C@@](C)(CO)C5CC[C@]43C)[C@@H]2C1 (stereo partly drawn), CCN(C[C@H]1N[C@@](C)(C(=O)OC)[C@H]2C(=O)N(C)C(=O)[C@@H]12)C(=O)Nc1ccc(OC)cc1, COc1ccc(/C=N/NC(=O)c2cc(C)on2)c2ccccc12, O=C(NCC1CCCO1)c1ccc2c(=O)n(Cc3cccc(Br)c3)c(=S)[nH]c2c1 (stereo not drawn), CCn1c(SCC(=O)Nc2nc(C)cs2)nnc1-c1ccncc1, Cc1csc(NC(=O)CSc2nnc(-c3ccncc3)n2C)n1, CCCn1c2ccccc2c2nnc(SCC(=O)Nc3c(C)n(C)n(-c4ccccc4)c3=O)nc21, C[C@H](CO)N1C[C@H](C)[C@@H](CN(C)S(=O)(=O)c2ccccc2)Oc2ccc(NS(=O)(=O)c3ccc(F)cc3)cc2C1=O, O=C(COC(=O)Cc1ccccc1F)Nc1ccc(SC(F)F)cc1, CC(=O)N=c1sccn1CC(=O)c1ccc([N+](=O)[O-])cc1, COc1ccc(CNC(=O)CSc2nnnn2Cc2ccccc2)cc1, COc1ccccc1-c1nc(C#N)c(NCc2ccc(F)cc2)o1, CCNc1oc(-c2cccc3ccccc23)nc1C#N, O=c1c2ccccc2c(C=NCCCN2CCOCC2)c(O)n1Cc1ccccc1, CC(C)NC(=O)N(C)C[C@H]1Oc2ccc(NC(=O)C3CC3)cc2C(=O)N([C@H](C)CO)C[C@@H]1C, COC(=O)c1sc(NC(=O)c2cc3c(s2)CCCC3)nc1C, Cn1c(=O)[nH]c(=O)c2c1nc(SCC(=O)O)n2CCc1ccccc1, CCc1ccc(C(=O)CSc2nc3ccccc3c(=O)[nH]2)cc1, c1ccc(Nc2n[nH]nc2-c2ccccc2)cc1, CCn1c(=O)c(-c2nc3ccccc3[nH]2)c(O)c2ccccc21, C[C@H](CO)N1C[C@H](C)[C@@H](CN(C)C(=O)Nc2ccc(C(F)(F)F)cc2)Oc2c(cccc2N(C)C)C1=O, Cc1cc2oc(=O)cc(CSc3nnc(-c4cccs4)o3)c2cc1C(C)C, CC(=O)N1C(c2ccccc2O)C[C@]2(C)CC(=O)NC12 (stereo partly drawn), CCCc1cc(=O)[nH]c(SCC(=O)Nc2cc(S(=O)(=O)N(CC)c3ccccc3)ccc2Cl)n1, Cc1ccc(C(=O)Nc2sc3c(c2C(=O)O)CCCC3)o1, CN(C)CCCN1C(=O)C(=O)/C(=C(/O)c2ccncc2)C1c1ccccc1 (stereo not drawn)
